The values below come from PubChem BioAssay.

A short description of experiment [1]: yeast TOR pathway RPL19A-GFP modulators, primary screen, cell-based, S. cerevisiae, multiplex flow cytometry (AID 1862; in the data active = percent of DMSO control GFP below about 86%;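 note: lower values mimic rapamycin by blocking the RPL19A rise seen in DMSO cells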). The conditions noted are these: S. cerevisiae RPL19A-GFP strain, flow cytometry fluorescence, 3 h; at 10 µM; stronger effect = lower value. In general terms: Flow cytometry measures light scatter and fluorescence of single cells or particles in a stream.

The nature of experiment [2]: modulators of MEP2-GFP levels in yeast, primary screen, S. cerevisiae, multiplex flow cytometry (AID 1867;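 active = GFP response, as percent of the DMSO control, above the screen-wide mean plus 3 SD, about 139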;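 note: median GFP channel fluorescence of barcode-gated MEP2-GFP cells measured by flow cytometry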). Particulars: S. cerevisiae MEP2-GFP strain, 3 h, at 10 µM, stronger effect = higher value, 100% means same as DMSO wells.
Experiment [3] is described as follows: modulators of CIT2-GFP expression in yeast, primary screen, S. cerevisiae, GFP fusion, multiplex flow cytometry (AID 1870;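 active = percent response above a set limit, the screen-wide mean plus 3 SD, cut at about 130% in these data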;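 note: barcoded CIT2-GFP strain pooled with four other GFP strains with rapamycin as positive control; median GFP fluorescence per well over plate mean of DMSO wells so 100% = DMSO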). Particulars: 3 h, at 10 µM, stronger effect = higher value.
The nature of experiment [4]: modulators of LAP4-GFP expression in yeast, primary screen, S. cerevisiae, multiplex flow cytometry (AID 1873;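 active = GFP signal, as percent of the solvent control, above the screen mean plus 3 SD, about 149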). Particulars: 3 h, at 10 µM, stronger effect = higher value.
Experiment [5] can be described thus: modulators of AGP1-GFP expression in yeast TOR pathway, primary screen, cell-based, multiplex flow cytometry, S. cerevisiae (AID 1887;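 active = GFP signal above the screen-wide mean plus 3 SD, that is over about 124.5% of the solvent control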;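 note: AGP1-GFP fusion strain of S. cerevisiae within a five-strain barcoded multiplex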). Particulars: 3 h, at 10 µM, stronger effect = higher value.
Experiment [6] in a line: inhibitors of CD8+ T cell-vesicle binding, pilot screen, LFA-1/ICAM-1 modulator project, MLPCN validation set, flow cytometry (AID 2523;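 active = response below a set limit, under 55% cells CD8-positive and vesicle-bound, and CD8 cells' 90th-percentile brightness under 279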;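 for vesicle binding response: mean PE anti-B7-1 fluorescence of CD8+ cells relative to row control; 100% = QL9-loaded vesicles with DMSO vehicle in the same plate row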). The conditions noted are these: 2C mouse CD8+ T cells, at 7 µM, stronger effect = lower value; double positive events: measured here: CD8+/vesicle+ event percentage.
The target in experiment [7] is Integrin beta-1 (Homo sapiens) + Integrin alpha-4 (Homo sapiens) (UniProt P13612+P05556). Put plainly: inhibition of HUTS-21 binding to VLA-4, pilot screen, VLA-4 allosteric modulator project, U937 cells, HUTS-21 mAb, flow cytometry, validation set (AID 2674;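 active = inhibition above 50%, about 3 SD of the validation set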;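 note: antibody binding induced by the VLA-4 ligand LDV present at three times its Kd; 0% = LDV ligand with antibody and no compound and 100% = antibody without LDV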). Particulars: HUTS-21 LIBS mAb binding, at 6.7 µM, stronger effect = higher value, binding induced by LDV ligand.
A short description of experiment [8]: superoxide lowering in aged yeast cells, pilot screen, validation compound set (AID 2706;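 active = superoxide response below 65% of plate, a cut near 3 SD across the whole screen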;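 note: yeast exposed to compound for one week at 30 degrees C before staining; 100% = mean of all compound wells on the same plate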). Particulars: S. cerevisiae aging, superoxide DHE fluorescence; at 10 µM; stronger effect = lower value.
The target in experiment [9] is Beta-adrenergic receptor kinase 1 (Homo sapiens) (UniProt P25098). The experiment in a line: GRK2 binders displacing RNA aptamer, biochemical, validation, human GRK2, bead flow cytometry (AID 488806;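 active = aptamer binding inhibition above 30%, about 3 SD of noise from non-fluorescent compounds; inactive = inhibition at or below 30%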). Particulars: bead-bound GRK2, FAM-aptamer displacement, at 10 µM, stronger effect = higher value.
Experiment [10] addresses Beta-2 adrenergic receptor (Homo sapiens) (UniProt P07550). The experiment in a line: beta2AR agonists driving receptor internalization, pilot screen, cell-based, FAP fluorogen, flow cytometry, validation set (AID 504459;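 active = percent response above 42, roughly 3 SD of non-fluorescent test compounds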;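 note: agonist-driven loss of surface beta2AR via internalization measured by FAP dye flow cytometry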). The conditions noted are these: Am2.2-beta2AR cells, FAP surface receptor flow cytometry; at 10 µM; stronger effect = higher value.
Experiment [11] addresses AP-2 complex subunit beta (Homo sapiens) (UniProt P63010). The experiment in a line: inhibitors of arrestin peptide binding to AP2, pilot screen, biochemical, validation set, GST-AP2 beads, flow cytometry (AID 504541;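 active = inhibition above 54%, about 3 SD of non-fluorescent compounds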;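 note: AP2 carries R879A mutation and is captured from E. coli lysate; bead-bound FITC arrestin peptide fluorescence measuring arrestin peptide binding to AP2; 0% = DMSO wells and 100% = excess unlabeled arrestin peptide control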). Particulars: FITC arrestin peptide, at 10 µM, stronger effect = higher value, AP2 beta2 appendage fragment, R879A mutant.
Experiment [12] in a line: yeast V-ATPase proton transport modulators, S. cerevisiae, pHLuorin, HTS validation (AID 504600; in the data active = response above about 15%;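 note: plate controls were DMSO for no effect and reference compound for full effect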). The conditions noted are these: S. cerevisiae pHLuorin cytosolic pH, at 10 µM, stronger effect = higher value.
The test system of experiment [13] is anti-desmoglein-3 scFv antibody binding to human DSG3. Put plainly: inhibitors of anti-DSG3 scFv binding to DSG3, pilot screen, biochemical, validation compound set, bead-based, flow cytometry (AID 588368;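 active = binding below the plate cutoff, the plate median minus 3 SD, with a reading above zero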;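 note: signal is the median channel fluorescence of bead-bound GFP antibody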). Particulars: Protein G beads, DSG3-Fc, scFv-GFP binding, at 10 µM, stronger effect = lower value.
A short description of experiment [14]: inhibitors of fungal efflux pumps CDR1, CDR2, MDR1, pilot screen, validation compound set, multiplex, phenotypic (AID 588506;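 active = efflux inhibition above 0.42, the validation set average plus 4 SD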;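 note: Nile Red retained in cells so higher fluorescence means more efflux inhibition; 0 = negative control wells and 1 = enniatin B 25 µM full block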). Particulars: S. cerevisiae pump-expressing triplex, Nile Red efflux flow cytometry; at 10 µM; stronger effect = higher value; the pumps come from Candida albicans.
Experiment [15] addresses ATP-binding cassette sub-family B member 6 (Homo sapiens) (UniProt Q9NP58). Put plainly: ABCB6 transporter inhibitors, pilot screen, K562-ABCB6 cells, flow cytometry, validation set (AID 588550;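 active = inhibition above the screen-wide mean plus 3 SD, about 51%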;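 note: 0% = DMSO wells and 100% = benzethonium chloride 70 µM positive control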). Particulars: K562-ABCB6 porphyrin accumulation, 1 h, at 10 µM, stronger effect = higher value.
Experiment [16] in a line: promoters of myeloid differentiation in arrested cells, primary screen, cell-based, GFP/MAC1 double positive, flow cytometry, validation set (AID 588685).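 Note: compound exposure lasts four days before antibody staining and flow analysis; 0% = DMSO wells and 100% = 5 µM fulvestrant positive control.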 Particulars: ER-HoxA9 marrow cells, stronger effect = higher value, normalized: vehicle 0, fulvestrant 100.

What is called inhibition is the relative decrease from the control value, in per cent.

Inconclusive results are not listed. Active and inactive are the calls of the source.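 Rule for the calls, unless noted: active = differentiation response of at least 50%, scaled between solvent and reference control, from cells with both markers; inactive = the rest.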

Sequence of AP-2 complex subunit beta (Homo sapiens) (P63010 whole entry, looked up, the tested form may be a part, one chain of several): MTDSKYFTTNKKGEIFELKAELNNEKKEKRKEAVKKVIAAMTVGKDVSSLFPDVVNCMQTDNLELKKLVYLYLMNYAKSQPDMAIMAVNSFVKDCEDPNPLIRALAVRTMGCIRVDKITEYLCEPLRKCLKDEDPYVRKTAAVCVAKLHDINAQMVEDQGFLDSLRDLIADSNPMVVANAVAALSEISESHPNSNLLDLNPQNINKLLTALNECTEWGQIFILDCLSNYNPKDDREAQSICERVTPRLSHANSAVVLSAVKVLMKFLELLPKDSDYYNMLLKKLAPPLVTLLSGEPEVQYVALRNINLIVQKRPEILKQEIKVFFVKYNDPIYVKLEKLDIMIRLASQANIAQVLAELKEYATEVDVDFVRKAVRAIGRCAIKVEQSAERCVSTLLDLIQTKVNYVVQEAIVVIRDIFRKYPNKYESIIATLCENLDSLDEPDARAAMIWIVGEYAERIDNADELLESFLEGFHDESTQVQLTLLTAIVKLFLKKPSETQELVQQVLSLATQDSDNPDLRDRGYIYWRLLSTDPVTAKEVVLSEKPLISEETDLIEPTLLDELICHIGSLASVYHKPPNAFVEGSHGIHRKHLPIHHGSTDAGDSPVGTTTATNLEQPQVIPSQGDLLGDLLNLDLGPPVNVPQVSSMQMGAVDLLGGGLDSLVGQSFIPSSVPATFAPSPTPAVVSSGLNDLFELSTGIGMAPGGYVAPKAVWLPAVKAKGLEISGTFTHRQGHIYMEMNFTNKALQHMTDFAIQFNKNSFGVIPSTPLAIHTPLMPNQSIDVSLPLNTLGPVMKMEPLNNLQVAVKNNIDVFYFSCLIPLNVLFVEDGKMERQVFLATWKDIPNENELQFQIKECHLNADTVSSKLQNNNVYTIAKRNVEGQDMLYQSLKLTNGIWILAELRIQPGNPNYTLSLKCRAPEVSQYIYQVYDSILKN
Sequence of Integrin beta-1 (Homo sapiens) + Integrin alpha-4 (Homo sapiens) (P05556 whole entry, looked up): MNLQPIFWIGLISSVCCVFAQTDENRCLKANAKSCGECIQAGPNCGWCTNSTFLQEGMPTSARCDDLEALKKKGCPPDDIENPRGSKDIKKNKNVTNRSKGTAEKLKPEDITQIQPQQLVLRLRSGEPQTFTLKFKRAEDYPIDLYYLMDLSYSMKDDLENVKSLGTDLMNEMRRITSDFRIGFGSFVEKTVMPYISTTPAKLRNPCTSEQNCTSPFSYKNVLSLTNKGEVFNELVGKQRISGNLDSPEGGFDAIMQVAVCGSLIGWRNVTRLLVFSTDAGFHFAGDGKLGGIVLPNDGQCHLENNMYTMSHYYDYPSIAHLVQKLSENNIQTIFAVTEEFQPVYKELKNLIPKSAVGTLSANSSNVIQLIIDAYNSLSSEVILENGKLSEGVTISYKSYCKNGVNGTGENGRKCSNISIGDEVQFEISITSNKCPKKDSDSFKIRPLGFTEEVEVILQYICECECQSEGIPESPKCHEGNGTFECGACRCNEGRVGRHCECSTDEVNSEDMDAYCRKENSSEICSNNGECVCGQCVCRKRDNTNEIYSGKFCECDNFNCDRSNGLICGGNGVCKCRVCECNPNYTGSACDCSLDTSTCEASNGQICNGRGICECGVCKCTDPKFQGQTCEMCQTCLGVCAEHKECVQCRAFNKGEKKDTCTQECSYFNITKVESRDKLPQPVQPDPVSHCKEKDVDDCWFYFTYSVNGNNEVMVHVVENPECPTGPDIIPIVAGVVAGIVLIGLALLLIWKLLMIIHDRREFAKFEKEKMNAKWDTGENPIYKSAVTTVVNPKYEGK
Sequence of Integrin beta-1 (Homo sapiens) + Integrin alpha-4 (Homo sapiens) (P13612 whole entry, looked up): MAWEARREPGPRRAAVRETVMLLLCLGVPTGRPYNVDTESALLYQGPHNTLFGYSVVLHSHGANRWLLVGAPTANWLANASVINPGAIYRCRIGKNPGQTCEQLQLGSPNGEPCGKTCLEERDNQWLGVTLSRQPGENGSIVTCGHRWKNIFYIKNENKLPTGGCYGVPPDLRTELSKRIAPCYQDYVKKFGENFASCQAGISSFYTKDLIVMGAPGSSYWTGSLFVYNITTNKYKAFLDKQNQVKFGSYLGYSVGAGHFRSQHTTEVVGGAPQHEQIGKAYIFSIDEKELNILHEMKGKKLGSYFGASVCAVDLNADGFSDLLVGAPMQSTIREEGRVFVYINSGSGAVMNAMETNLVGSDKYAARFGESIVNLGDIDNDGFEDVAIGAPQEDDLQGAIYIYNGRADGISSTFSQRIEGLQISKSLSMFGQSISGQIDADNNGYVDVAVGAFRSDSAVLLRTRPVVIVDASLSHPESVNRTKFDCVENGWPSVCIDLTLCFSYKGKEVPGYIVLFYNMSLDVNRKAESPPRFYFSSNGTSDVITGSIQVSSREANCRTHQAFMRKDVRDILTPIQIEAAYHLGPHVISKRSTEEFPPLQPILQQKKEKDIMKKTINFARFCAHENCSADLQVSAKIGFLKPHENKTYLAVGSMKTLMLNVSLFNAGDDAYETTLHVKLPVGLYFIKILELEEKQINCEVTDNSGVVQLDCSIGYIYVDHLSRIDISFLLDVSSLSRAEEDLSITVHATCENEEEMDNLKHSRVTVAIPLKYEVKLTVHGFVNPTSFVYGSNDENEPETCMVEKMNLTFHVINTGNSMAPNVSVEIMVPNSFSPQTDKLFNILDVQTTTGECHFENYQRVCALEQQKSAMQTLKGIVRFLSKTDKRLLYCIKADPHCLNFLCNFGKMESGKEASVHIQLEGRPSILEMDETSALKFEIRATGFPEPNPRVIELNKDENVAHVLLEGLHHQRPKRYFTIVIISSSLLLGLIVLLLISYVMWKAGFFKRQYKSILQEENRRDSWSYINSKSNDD
Sequence of ATP-binding cassette sub-family B member 6 (Homo sapiens) (Q9NP58 whole entry, looked up): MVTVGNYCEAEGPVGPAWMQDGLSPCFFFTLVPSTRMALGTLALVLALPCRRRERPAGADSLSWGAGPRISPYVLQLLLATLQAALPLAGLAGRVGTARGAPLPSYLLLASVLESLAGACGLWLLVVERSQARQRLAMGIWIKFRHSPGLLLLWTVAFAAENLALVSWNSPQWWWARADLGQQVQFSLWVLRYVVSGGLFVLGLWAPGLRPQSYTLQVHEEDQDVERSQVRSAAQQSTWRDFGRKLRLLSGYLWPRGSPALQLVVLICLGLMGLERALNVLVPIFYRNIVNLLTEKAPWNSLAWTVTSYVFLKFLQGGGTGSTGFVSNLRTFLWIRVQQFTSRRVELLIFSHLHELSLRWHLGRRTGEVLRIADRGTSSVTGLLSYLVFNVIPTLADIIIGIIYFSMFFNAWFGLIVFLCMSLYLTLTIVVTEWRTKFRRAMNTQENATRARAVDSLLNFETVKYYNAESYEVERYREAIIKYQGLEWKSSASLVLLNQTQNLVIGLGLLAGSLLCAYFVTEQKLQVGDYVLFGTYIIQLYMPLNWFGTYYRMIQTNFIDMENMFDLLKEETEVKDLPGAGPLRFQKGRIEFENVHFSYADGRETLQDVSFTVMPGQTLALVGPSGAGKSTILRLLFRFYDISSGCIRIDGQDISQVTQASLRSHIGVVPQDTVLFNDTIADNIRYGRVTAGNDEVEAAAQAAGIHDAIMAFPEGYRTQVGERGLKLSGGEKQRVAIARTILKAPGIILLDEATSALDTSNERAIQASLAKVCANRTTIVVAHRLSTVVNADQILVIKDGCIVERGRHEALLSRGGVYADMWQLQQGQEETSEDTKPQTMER
Sequence of Beta-2 adrenergic receptor (Homo sapiens) (P07550 whole entry, looked up): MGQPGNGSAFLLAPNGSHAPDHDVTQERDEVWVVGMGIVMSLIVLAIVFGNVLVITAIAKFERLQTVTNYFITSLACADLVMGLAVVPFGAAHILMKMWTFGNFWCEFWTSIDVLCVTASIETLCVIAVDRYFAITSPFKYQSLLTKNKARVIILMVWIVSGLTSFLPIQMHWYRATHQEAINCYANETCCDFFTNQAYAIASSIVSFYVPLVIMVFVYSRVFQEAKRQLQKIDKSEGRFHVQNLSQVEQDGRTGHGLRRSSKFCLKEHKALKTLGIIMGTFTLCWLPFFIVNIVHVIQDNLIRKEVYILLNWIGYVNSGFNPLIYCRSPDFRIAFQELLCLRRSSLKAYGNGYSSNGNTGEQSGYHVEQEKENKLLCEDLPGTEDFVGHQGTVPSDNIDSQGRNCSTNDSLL
Sequence of Beta-adrenergic receptor kinase 1 (Homo sapiens) (P25098 whole entry, looked up): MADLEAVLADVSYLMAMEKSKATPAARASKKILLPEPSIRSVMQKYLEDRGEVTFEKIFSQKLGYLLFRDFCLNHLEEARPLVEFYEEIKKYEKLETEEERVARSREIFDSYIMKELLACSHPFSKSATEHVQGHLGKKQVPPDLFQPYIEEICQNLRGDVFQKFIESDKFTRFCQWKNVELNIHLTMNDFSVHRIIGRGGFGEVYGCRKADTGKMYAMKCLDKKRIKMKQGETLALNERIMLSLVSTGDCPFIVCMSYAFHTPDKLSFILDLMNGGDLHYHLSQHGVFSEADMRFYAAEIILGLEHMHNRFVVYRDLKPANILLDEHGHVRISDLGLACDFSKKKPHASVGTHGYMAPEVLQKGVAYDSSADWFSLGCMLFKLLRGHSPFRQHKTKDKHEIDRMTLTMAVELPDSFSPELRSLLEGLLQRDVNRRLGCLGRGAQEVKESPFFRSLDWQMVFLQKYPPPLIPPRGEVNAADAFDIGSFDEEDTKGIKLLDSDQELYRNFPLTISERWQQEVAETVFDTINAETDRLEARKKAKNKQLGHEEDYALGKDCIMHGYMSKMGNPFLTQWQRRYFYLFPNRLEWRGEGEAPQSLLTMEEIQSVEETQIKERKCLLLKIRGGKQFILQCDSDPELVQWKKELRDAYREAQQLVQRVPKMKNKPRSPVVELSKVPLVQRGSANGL

Take `C=CCOC(=O)C1=C(C)NC(=O)NC1/C=C/c1ccccc1OC` (stereo not given): in [1], the percent of DMSO control GFP is 100% (inactive). Also, the GFP response vs DMSO in experiment [2] was 101% (inactive); in experiment [4], 103% (inactive). Besides, the percent response of DMSO control in [3] was 103% (inactive). In [5], the GFP response, % of DMSO was 108% (inactive). In experiment [6], this molecule yielded a double positive events of 57.9%. In addition, the vesicle binding response in [6] is 97% (inactive). Also, the values for the inhibition in [7], in experiment [11] and in experiment [15] were -1.09% (inactive), -14.7% (inactive) and 9% (inactive), respectively. Moreover, in experiment [8], the superoxide response (% of plate) was 115% (inactive). In experiment [9], the aptamer binding inhibition is 1% (inactive). Also, the response was -4.89% (inactive) in experiment [10] and 6.85% (inactive) in [12]. For the same molecule, in [13], the binding (% of control) was 106% (inactive). The efflux inhibition (fraction of control) in experiment [14] is -0.03 (inactive). Besides, the differentiation response in experiment [16] was -1.65% (inactive).

Take `CN(C)CCOC(c1ccccc1)c1ccccc1`: the percent of DMSO control GFP in experiment [1] was 94.4% (inactive). Further, the GFP response vs DMSO in [2] is 123% (inactive); in [4], 87.5% (inactive). Also, in [3], the percent response of DMSO control was 115% (inactive). The GFP response, % of DMSO in experiment [5] was 89.4% (inactive). Besides, in experiment [6], the double positive events is 43.1%. Besides, the vesicle binding response in [6] is 107% (inactive). Besides, the inhibition is 1.61% (inactive) in experiment [7], 29.6% (inactive) in [11] and 2% (inactive) in experiment [15]. In [8], the superoxide response (% of plate) is 96.7% (inactive). Also, the aptamer binding inhibition in [9] was -1% (inactive). Also, the results for the response in [10] and in experiment [12] were -13.1% (inactive) and -7.12% (inactive), respectively. In addition, in [13], the binding (% of control) is 98% (inactive). In experiment [14], the efflux inhibition (fraction of control) is 0.52 (active). In experiment [16], the differentiation response is 1.64% (inactive).

In the case of `Cc1ccsc1C1NC(=O)c2ccccc2N1` (stereo not given), the percent of DMSO control GFP in experiment [1] was 103% (inactive). Besides, the GFP response vs DMSO in experiment [2] is 95.2% (inactive); in [4] it was 93.1% (inactive). In addition, the percent response of DMSO control in experiment [3] was 94.8% (inactive). In experiment [5], the GFP response, % of DMSO is 93.8% (inactive). In addition, the double positive events in experiment [6] is 59.5%. In [6], the vesicle binding response is 266% (inactive). In addition, the values for the inhibition in experiment [7], in experiment [11] and in experiment [15] were 0.94% (inactive), -5.8% (inactive) and 6% (inactive), respectively. Further, the superoxide response (% of plate) in experiment [8] is 102% (inactive). Also, in experiment [9], the aptamer binding inhibition is 1% (inactive). Besides, the values for the response in experiment [10] and in experiment [12] were -6.32% (inactive) and -1.97% (inactive), respectively. In [13], the binding (% of control) is 97.6% (inactive). In experiment [14], the efflux inhibition (fraction of control) is -0.28 (inactive). Further, the differentiation response in experiment [16] is -15.2% (inactive).

For `COC(=O)c1ccc(NC(=O)c2ccccc2SC)cc1`, the percent of DMSO control GFP in [1] is 97.8% (inactive). Besides, the GFP response vs DMSO is 104% (inactive) in experiment [2] and 106% (inactive) in experiment [4]. In [3], the percent response of DMSO control is 102% (inactive). Also, the GFP response, % of DMSO in experiment [5] was 91.8% (inactive). In [6], this molecule returned a double positive events of 58.4%. Also, the vesicle binding response in experiment [6] was 132% (inactive). The inhibition was 1.62% (inactive) in experiment [7], 18.8% (inactive) in [11] and 1% (inactive) in [15]. The superoxide response (% of plate) in [8] was 109% (inactive). Also, in [9], the aptamer binding inhibition is 2% (inactive). Also, the response in experiment [10] is 1.63% (inactive); in [12] it was -1.67% (inactive). In experiment [13], the binding (% of control) is 99% (inactive). In addition, the efflux inhibition (fraction of control) in [14] is -0.26 (inactive). Besides, the differentiation response in experiment [16] is 5.13% (inactive).

On to `COc1ccccc1C(CCN(Cc1ccccc1)C(C)=O)c1ccco1` (stereo not given), for which the percent of DMSO control GFP in experiment [1] was 91.5% (inactive). Moreover, the GFP response vs DMSO was 130% (inactive) in [2] and 78.7% (inactive) in experiment [4]. For the same molecule, the percent response of DMSO control in experiment [3] is 103% (inactive). The GFP response, % of DMSO in experiment [5] was 88% (inactive). The molecule also had a double positive events in [6] of 56.4%. Moreover, the vesicle binding response in [6] was 145% (inactive). Moreover, the inhibition in experiment [7] was 8.4% (inactive); in [11], 2.58% (inactive); in [15], 15% (inactive). Further, in experiment [8], the superoxide response (% of plate) was 122% (inactive). Also, the aptamer binding inhibition in experiment [9] is 6% (inactive). Moreover, the response is -11.5% (inactive) in experiment [10] and 0.45% (inactive) in experiment [12]. Also, the binding (% of control) in [13] was 102% (inactive). In addition, the efflux inhibition (fraction of control) in [14] is 0.12 (inactive). The differentiation response in [16] is 1.64% (inactive).
